Most compounds without a hit are left out; they make up all but 6.2% or so of the library.
S2 tox: viability counter-screen for ATXN expression inhibitors; S2 cells (HEK-293 line with an ATXN2-luciferase reporter) viability, CellTiter-Fluor protease fluorescence, 24 h; Potency, µM (doses to about 56.7 µM), hits mostly cytotoxic; 0.49% of 400,000 active; also: nearly all actives have a fitted effect of over 40% in size
KB-V1 MDR tox: KB-V1 MDR subline cytotoxicity. KB-V1 MDR cells viability, CellTiter-Glo, 72 h. 3.4% of 400,000 active. Potency, µM (doses to about 46.1 µM), actives largely listed as cytotoxic. AID 1347076; also: % is scaled to controls: 0 for no effect and ±100 for the full control effect; nearly all actives have a fitted effect of over 60% in size
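Cytotoxicity via CellTiter-Glo luminescence after 72 h compound exposure at 37 degrees C. Cells: drug-selected KB-V1 line, DMEM phenol-red free plus 10% FBS. Compounds tested at multiple concentrations; normalized data fitted to concentration-effect curves.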
ATXN2 expr inh: reduces ATXN2 reporter expression in HEK-293 cells; 0.72% of 360,000 active; Potency, µM (titrated, usually from 57 µM), without a hit: at the top dose activity change, negative = inhibition, usual class: inhibitors; HEK-293 ATXN2-luciferase reporter, luminescence, 24 h; AID 1745845; also: % is scaled to controls: 0 for no effect and ±100 for the full control effect; nearly all actives have a fitted effect of over 55% in size
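qHTS (up to 57 uM final) was run with 24 h compound exposure of reporter cells at 37 °C. Each well was multiplexed: SteadyGlo luminescence measured ATXN2-luciferase expression after a fluorogenic Gly-Phe-AFC viability readout (25 uM final).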
HT1080-NT tox: kills 2HG-producing HT-1080-NT fibrosarcoma cells. HT-1080-NT fibrosarcoma viability, CellTiter-Glo ATP luminescence, 48 h. Potency, µM (highest dose often 46.1 µM), for the others: top-dose activity, negative = less viability, hits mostly cytotoxic. 1.6% of 360,000 active. AID 686970;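 also: NT is the 2HG producing partner of a matched IDH1 knockdown line; 0% = DMSO-treated cells and -100% = media-only wells without cells; nearly all actives have a fitted effect of over 55% in size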
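Viability of the 2HG-overproducing fibrosarcoma line after 48 hours of compound exposure at 37 degrees C was determined by luminescence with CellTiter-Glo, and concentration-effect curves were then fitted and categorized.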
HT1080 IDH1KD tx: toxicity to HT-1080 IDH1 knockdown cells (counter line); HT-1080 IDH1 knockdown viability, ATP luminescence, 48 h; 2% of 360,000 active; Potency, µM (highest dose often 46.1 µM), for inactives: top-dose activity, negative = toxicity, hits mostly cytotoxic; AID 686971;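 also: 0% = DMSO wells and -100% = cell-free medium wells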
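Assay cells: HT-1080 with IDH1 knockdown, 750 per well, RPMI/5% FBS. Exposure: 48 h at 37 °C following 2 h pre-incubation. Read: CellTiter-Glo luminescence; fitted concentration-response, curve class assigned.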
KB-3-1 tox: kills parental KB-3-1 adenocarcinoma cells; 1.4% of 400,000 active; Potency, µM (top dose mostly 46.1 µM), usual class: cytotoxic; KB-3-1 viability, CellTiter-Glo ATP luminescence, 72 h; AID 1347075; also: % is scaled to controls: 0 for no effect and ±100 for the full control effect; nearly all actives have a fitted effect of over 60% in size
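Parental KB-3-1 viability, qHTS format: 72 h compound exposure, 37 °C; CellTiter-Glo; media-only wells and DMSO plates as controls; concentration-effect fits on corrected data.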
Numbers without * were called inactive; i = inactive; ? = inconclusive; . = not tested or not shown; [ ] = remark or other dose. Calls follow the shape of the dose curve; as a rule, active = well fitted curve in the direction sought with a large enough effect; inconclusive = small, poorly fitted or top-dose-only effect, or another doubt; inactive = no such curve, though single readings can be large; an effect the other way counts as inactive or inconclusive. Potency is read from the fitted curve at half-maximal effect.

SMILES	S2 tox	KB-V1 MDR tox	ATXN2 expr inh	HT1080-NT tox	HT1080 IDH1KD tx	KB-3-1 tox
COC(=O)[C@@]12C[C@@H](CC(=O)NCc3ccc(OC)c(OC)c3)C(=O)N(Cc3cccc4ccccc34)C1=CCC(C)(C)C2	.	21µM*	.	?	-28%	i
Cc1cc2c(cc1NS(=O)(=O)c1cccc(C#N)c1)n(C)c(=O)c(=O)n2C	i	i	14%	.	.	i
CCc1nnc(NC(=O)CSc2ncnc3scc(-c4ccc(C)cc4)c23)s1	?	6.5µM*	-9%	5%	4%	i
COC(=O)CC1COc2ccccc2N1S(=O)(=O)c1ccc(OC)cc1 (centres undefined)	i	?	-22%	?	10µM*	18µM*
N#Cc1cnn2c(-c3cccc(C(F)(F)F)c3)ccnc12	i	i	.	1%	0%	i
CN1CCN(c2ccc(CNC(=O)C3(C)Cc4c(-c5ccc6c(c5)OCO6)ccnc4O3)cc2)CC1 (centres undefined)	i	i	-3%	?	-13%	i
C=CCn1c(SCC(=O)Nc2cc(C)on2)nc2sc3c(c2c1=O)CCCC3	i	i	-22%	15%	16%	i
NC(Cc1ccc(F)cc1)c1csc(Nc2cc(NCc3ccco3)ncn2)n1 (centres undefined)	?	?	18µM*	18µM*	16µM*	i
Cc1c(NC(=O)COC(=O)c2cc(-c3ccc(-c4ccccc4)cc3)nc3ccccc23)c(=O)n(-c2ccccc2)n1C	?	4.6µM*	15%	?	?	9.2µM*
O=C(c1c(F)cccc1F)N(Cc1cccs1)C1CCCC1	i	i	?	4%	-14%	i
O=C(NC1CCCCC1)C(c1ccncc1)n1c(=O)c(-c2cc3ccccc3[nH]2)nc2ccccc21 (centres undefined)	.	16µM*	.	?	?	21µM*
Cc1ccc2c(=O)c(C(=O)c3cccc(Cl)c3)cn(CC(=O)NC3CCCCC3)c2n1	i	i	16%	.	.	i
Cc1ccc(NC(=O)COC(=O)c2ccccc2OCC(=O)Nc2ccc(Br)cc2)c(C)c1	.	i	.	.	.	i
Cc1cc(NC(=O)Nc2nnc(N(C)Cc3ccccc3)s2)ccc1Br	.	i	.	.	.	i
COc1nc(-c2ccccc2)cc(-c2ccc3c(c2)OCO3)c1C#N	i	i	0%	?	-14%	1.8µM*
COc1cccc(C2C3=C(CC(C)(C)CC3=O)Nc3cc4c(cc32)OCO4)c1 (centres undefined)	?	?	-7%	-4%	-4%	i
O=C(N/N=C/C(Br)=C\c1ccccc1)c1cccs1	i	i	85%	?	21µM*	i
CCc1cccc(CC)c1NC(=O)/C(C#N)=C/c1ccccc1C(F)(F)F	.	?	?	23µM*	?	?
O=S(=O)(NCCS(=O)(=O)N1CCN(c2ccc(F)cc2)CC1)c1ccccc1	i	i	.	-2%	-2%	i
CC(NC(=O)c1ccco1)c1nnc2n1CCN(Cc1ccc(N(C)C)cc1)CC2 (centres undefined)	i	.	.	.	.	.
CCN(CC)C(=O)Oc1ccc(Cl)c2cccnc12	i	i	4%	1%	0%	i
S=C(NCCC(c1ccccc1)c1ccccc1)Nc1cccc(Cl)c1	i	?	?	?	?	i
Cc1ncc2c(c1CNC(=O)c1ccc3c(c1)OCO3)CCN(C(=O)/C=C/c1ccccc1Cl)C2	i	.	.	.	.	.
CCC(c1nnnn1Cc1ccco1)N(Cc1ccccc1OC)Cc1cc2cc(C)ccc2[nH]c1=O (centres undefined)	i	13µM*	-5%	?	-6%[9.24 µM]	i
CCCc1nn(C)c(C(=O)Nc2ccccc2)c1Cl	?	18µM*	88%	16%	8%	i
SMILES	S2 tox	KB-V1 MDR tox	ATXN2 expr inh	HT1080-NT tox	HT1080 IDH1KD tx	KB-3-1 tox
CCC/C(O)=C1\C(=O)CC(C)(C)CC1=Nc1ccc(OC)cc1OC	i	?	-29%	?	7.3µM*	?
Clc1ccc(OCc2nnc3n2N=C(c2ccc4c(c2)OCCO4)CS3)c(Cl)c1	.	?	.	10µM*	8.9µM*	?
Cc1ccc(-c2nc(C)c(CCNC(=O)c3ccccc3Br)s2)cc1	?	?	3%	.	.	i
CCC(=O)NC(=S)Nc1cccc(Cl)c1N1CCCCC1	i	i	-27%	4.5µM*	5.6µM*	?
O=C(Nc1ccn(-c2ccccc2)n1)c1ccc(Cl)cc1	i	18µM*	17%	-3%	-17%	i
Cc1ccc(S(=O)(=O)N(C(=O)c2ccncc2)c2ccc(OC(=O)c3ccncc3)c3ccccc23)cc1	?	i	19µM*	?	?	i
CC1=C(C(=O)N2CCOCC2)CC(CC(=O)NCCCCc2ccccc2)C(=O)N1Cc1ccc(C(C)(C)C)cc1 (centres undefined)	?	i	?	16%	-21%	i
Cc1ccc(CNC(=O)Cc2ccc(-n3cccc3)cc2)cc1	i	2.3µM*	3%	?	4.6µM*	7.3µM*
COc1ccc(Cl)c2sc(NC(=O)c3ccc(S(=O)(=O)N4CCOCC4)cc3)nc12	i	i	-22%	.	.	i
Cc1onc(-c2ccccc2)c1C(=O)Nc1nc2c(s1)CCCC2	i	?	17%	-12%	-17%	?
O=S(=O)(NCC(c1ccco1)N1CCN(c2ccccc2)CC1)c1cc(F)ccc1F (centres undefined)	.	i	.	.	.	i
CN(C)c1ccc(/C=C/c2ncnc3ccccc23)cc1	.	i	.	.	.	i
NC(=O)CC[C@@H]1NC(=O)[C@H](Cc2ccccc2)NC(=O)[C@H](Cc2ccc(O)cc2)NC(=O)CCSSC[C@@H](C(=O)N2CCC[C@H]2C(=O)N[C@@H](CCCN=C(N)N)C(=O)NCC(N)=O)NC(=O)[C@H](CC(N)=O)NC1=O	i	.	6%	.	.	.
CCCCN(CCCNC(=O)c1ccc2c(c1)NC(=O)CN2C)c1ccccc1	18µM*	i	.	?	?	?
CCCCCC(=O)Nc1nc(C)c(-c2csc(Nc3ccc(Cl)cc3)n2)s1	?	i	-8%	-23%	?	i
CC1(C(=O)NCc2cccs2)Cc2c(-c3cccc(C(F)(F)F)c3)ccnc2O1 (centres undefined)	i	21µM*	-22%	5.8µM*	4.6µM*	?
CCc1nc2ccc(C(=O)Nc3cc(-c4ccccc4)ccc3OC)cn2c1N(CC)Cc1cccc(Br)c1	?	?	4%	?	?	?
C=CCOC(=O)C1=C(C)NC(=S)NC1/C=C/c1ccccc1 (centres undefined)	i	i	-30%	13µM*	?	i

Screens (PubChem)
